# Bioassay records: PubChem BioAssay, several laboratories
# The list is not random: actives were taken first. Their share in the collection is about 2%.
# APOBEC3A inh = blocks human APOBEC3A ssDNA deamination; P31941; recombinant A3A, FAM/TAMRA ssDNA deamination fluorescence; inhibition, % at 20 µM; 330,000 compounds, 0.41% hits;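 active = at least 40% inhibition at 20 µM here, with at most 30% in a related deaminase screen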;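 also: plate controls were A3A with DMSO for no effect and wells lacking A3A enzyme for full effect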
# Target sequence (P31941 whole entry, looked up): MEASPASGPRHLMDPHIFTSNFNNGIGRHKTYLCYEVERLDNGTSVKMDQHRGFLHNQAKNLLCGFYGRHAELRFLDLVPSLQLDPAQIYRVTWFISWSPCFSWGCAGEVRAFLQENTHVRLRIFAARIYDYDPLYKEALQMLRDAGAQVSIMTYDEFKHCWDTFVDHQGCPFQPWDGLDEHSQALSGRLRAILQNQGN
# Fh CTSL1 inh = counter-screen for PFM18AAP inhibitors: inhibitors of F. hepatica cathepsin L1 | inhibition, % at 5.96 µM | 300,000 compounds, 0.49% hits | recombinant F. hepatica cathepsin L1, Z-Leu-Arg-MCA fluorescence | AID 1906;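 active = inhibition above the mean of all tested compounds plus 3 SD, set per screening campaign, cut at about 17% in these data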;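 also: 0% = plate median of test compound wells and 100% = 1 µM Z-Phe-Ala-diazomethylketone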
# NALP1 yeast inh = inhibitors of NALP1 inflammasome in yeast | S. cerevisiae NALP1/ASC/caspase-1 growth, X-gal OD620, 72 h | 280,000 compounds, 0.61% hits | inhibition, % at 10 µM | AID 2071; in the data active = inhibition mostly above about 24%, no sharp cut-off; inactive = mostly below about 32%
# HGIII-sPLA2 inh = Inhibits HGIII-sPLA2 liposome hydrolysis, primary screen | QFRET BODIPY PC-A2 liposome hydrolysis, fluorescence | AID 743126 | inhibition, % at 12.2 µM | 370,000 compounds, 0.56% hits | Q9NZ20;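 active = inhibition above mean plus 3 SD of compounds lying within the high and low control bounds, cut at about 19% in these data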;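 also: 0% = median of test compound wells and 100% = no enzyme DMSO wells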
# A3G deaminase = APOBEC3G (human) deaminase inhibition; Q9HC16; recombinant A3G, ssDNA deamination FAM/TAMRA fluorescence; inhibition, % at 20 µM; 330,000 compounds, 0.28% hits;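 active = inhibition of at least 40% at 20 µM, with no more than 30% in the related APOBEC3A deaminase screen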;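 also: plate controls were DMSO wells with A3G for no effect and wells lacking A3G enzyme for full effect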
# Target sequence (Q9HC16 whole entry, looked up): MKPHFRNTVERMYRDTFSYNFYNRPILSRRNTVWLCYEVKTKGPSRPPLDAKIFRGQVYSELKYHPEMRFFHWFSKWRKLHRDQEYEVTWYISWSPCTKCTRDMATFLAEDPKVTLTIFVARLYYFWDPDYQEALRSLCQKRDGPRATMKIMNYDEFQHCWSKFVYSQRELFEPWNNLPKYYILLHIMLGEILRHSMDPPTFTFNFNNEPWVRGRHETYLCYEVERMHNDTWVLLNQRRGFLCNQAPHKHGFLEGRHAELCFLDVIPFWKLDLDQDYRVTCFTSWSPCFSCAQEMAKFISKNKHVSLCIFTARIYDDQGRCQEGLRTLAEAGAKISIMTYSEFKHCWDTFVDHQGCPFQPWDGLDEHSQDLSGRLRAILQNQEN
# * = called active by the depositor; . = no result shown.
SMILES,APOBEC3A inh,Fh CTSL1 inh,NALP1 yeast inh,HGIII-sPLA2 inh,A3G deaminase
O=C(NC(=S)Nc1ccccc1N1CCCC1)c1ccccc1Br,-1,23*,-1,-1,-2
Cc1nonc1NC(=O)CSc1nc2ccccc2[nH]1,3,17*,-10,3,1
NS(=O)(=O)c1ccc(N=Nc2ccc(O)c3ncccc23)cc1,9,6,-44,46*,13
CCOc1cc(N2CCOCC2)c(OCC)cc1NC(=O)CN1CCCC(C)C1 (stereo not given),-3,45*,23,6,-8
CC(C)n1nnnc1SCC(=O)NNC(=O)C1CCCCC1,-4,27*,15,9,-4
C[C@@H]1/C=C/CC(=O)N[C@H](c2ccc3ccccc3c2)[C@H](C)/C=C/CC(=O)N[C@@H]1c1ccc2ccccc2c1,.,.,.,4,.
O=C(Nc1ccc2nc(-c3cccs3)[nH]c2c1)c1cccs1,3,17*,13,-1,2
Cc1cc(C)cc(N(CC(=O)NCC2CCCO2)C(=O)CN2C(=O)COc3ccccc32)c1 (stereo not given),-2,-5,23*,-3,-8
Cc1cc(C)cc(NC(=O)C2C3C=CC4(O3)C2C(=O)N(CCN2CCCCC2)C4C(=O)NC2CCCCC2)c1 (stereo not given),0,19*,15,-2,-13
Cc1[nH]n(-c2ccccc2)c(=O)c1C(C[N+](=O)[O-])c1ccccc1Cl (stereo not given),-5,-5,22,-5,-8
Nn1c(SCc2c(Cl)cccc2Cl)nnc1-c1n[nH]c2c1CCC2,.,.,.,6,.
CCOC(=O)Nc1cccc(OCC(=O)Nc2ccccc2OCC)c1,0,30*,9,-6,-6
CCOC(=O)NC(=O)/C(C#N)=N/Nc1ccc(F)cc1,4,4,38*,1,1
O=C(COc1ccc(C(=O)O)cc1)Nc1cccc(C(F)(F)F)c1,2,1,2,2,-3
COC(CNC(=O)[C@H](Cc1ccccc1)NC(C)(C)C(=O)NC1CCCCC1)OC,.,.,.,2,.
CC(=O)N1c2ccc(S(=O)(=O)N3CCCC3C(=O)Nc3ccc(C)cc3)cc2CC1C (stereo not given),-3,19*,5,-7,-9
CCCCOc1ccc(-c2nc(/C=N/c3nccs3)c(O)o2)cc1,-1,0,32,8,-8
CC(=O)Nc1cccc(OCC(=O)Nc2ccccc2)c1,-4,-2,25,2,-2
Cc1cc(N2CCC(C)CC2)nc(NCc2ccccc2)n1,9,-2,69*,0,0
COc1ccccc1N1CCN(CCCCOc2cccc3ccccc23)CC1,-1,-1,54*,-6,-5
Cc1ccc(/C=N/NC(=S)N2CCOCC2)cc1,-2,28*,33,-4,-4
COc1ccc(CCN/C=C2/CC(=O)NC2=O)cc1OC,-3,25*,-3,6,-4
Nn1c(SCC(=O)Nc2nccs2)nnc1-c1cc(-c2ccc(Cl)cc2)n[nH]1,.,.,.,-6,.
COc1cc(/C=N/NC(N)=S)ccc1OCC(=O)N1CCOCC1,1,18*,10,3,-1
CCCCCCCCCn1c2c(c(=N)c3c1CCC3)CCC2,0,6,27*,.,-1
SMILES,APOBEC3A inh,Fh CTSL1 inh,NALP1 yeast inh,HGIII-sPLA2 inh,A3G deaminase
COc1ccc(OC)c(S(=O)(=O)N2CCC(C(=O)N3CCN(C4CCCCC4)CC3)CC2)c1,.,.,.,-9,.
CC(=O)Nc1ccc(C(CCCc2ccccc2)C2=CCCCC2)cc1 (stereo not given),.,.,.,-16,.
O=C(O)/C=C/S(=O)(=O)c1ccc2ccccc2c1,0,54*,.,5,-7
Nc1nc(-c2ccc3c(c2)OCCO3)c(CC(=O)O)s1,1,.,1,1,5
CCCCN(C)CCNC(=O)C(NC(=O)C1CCC(C)CC1)C(C)C (stereo not given),9,56*,-2,14,-6
CCN(CC)CC#CCC(C)(c1ccccc1)c1ccccc1,0,0,31*,-9,-3
O=C(CCCN1C(=O)S/C(=C\c2ccccc2)C1=O)NNC(=O)c1ccccc1O,-3,1,-1,25*,-9
COc1ccc(NC(=O)c2cccc(NC(=O)C(C)C)c2)c([N+](=O)[O-])c1,-2,-4,29,9,-3
Cc1[nH]n(-c2ccccc2)c(=O)c1N=Nc1c(O)cc(S(=O)(=O)N(C)C)c2ccccc12,7,4,.,31*,-1
COc1ccc(N2CCN(C(=O)COC(=O)[C@@H](NC(=O)c3ccccc3Cl)C(C)C)CC2)cc1,.,.,.,5,.
CCOC(=O)NC(c1cccc(Cl)c1)C1CCCCCC1=O (stereo not given),1,-2,43*,-1,3
COc1cccc(Nc2nc(C(N)Cc3ccccc3)cs2)n1 (stereo not given),.,.,.,7,.
Oc1oc(-c2ccccc2)nc1C=NCc1ccncc1,1,36*,6,1,-2
CCc1ccc(NC2=CC(=O)C(=O)c3ccccc32)cc1,1,.,.,4,-3
CCOc1ccc(-c2cc(C(=O)OC)c3n(c2=O)CCC3)cc1,.,.,.,-3,.
COc1cc(NC(=O)C2CCCN2S(=O)(=O)c2ccc3c(c2)CC(C)N3C(C)=O)cc(OC)c1 (stereo not given),0,5,-5,-3,0
Cc1nc(N2CCN(C(=O)C3CCCCC3)CC2)c2c3c(sc2n1)CCCC3,.,.,.,3,.
CCOC(=O)Cn1cc(CN2C(C(=O)OC)CN(Cc3ccc(Cl)cc3)CCS2(=O)=O)nn1 (stereo not given),.,.,.,6,.
CCN(CCO)c1nc(SC)nc2c1sc1nc(-c3ccco3)c3c(c12)CCC3,68,18*,17,.,62
COC(=O)CCCn1cc(CN2CC=CS2(=O)=O)nn1,.,.,.,2,.
COC(=O)CSc1nnc(-c2cc(-c3ccccc3)n[nH]2)n1N,.,.,.,1,.
CCC1CCCCN1C(=O)C1CC(c2cc(Cl)c(OC)cc2OC)=NO1 (stereo not given),0,-2,1,-11,-4
COc1cc(NC(=O)c2cc(C)on2)c(OC)cc1Cl,.,.,.,1,.
O=[N+]([O-])c1cc(S(=O)(=O)N2CCCCCC2)ccc1F,.,7,79*,0,.
C/C=C/C(=O)N1CCC(C(=O)NCC2COc3ccccc3O2)CC1 (stereo not given),.,.,.,6,.
CC(C)(C)c1ccc(S(=O)(=O)N2CCCC(C(=O)NCc3ccco3)C2)cc1 (stereo not given),.,.,.,-20,.
CC(C)OC1(c2ccccc2)OC(=O)c2ccccc21 (stereo not given),-4,-2,.,-1,-6
COC(=O)C1=C(C)N(C)C(=NCc2cc(OC)c(OC)c(OC)c2)NC1c1cccc(Cl)c1 (stereo not given),.,.,.,-4,.
Cc1nn(CCC(=O)NNC(=O)Nc2ccc(Cl)cc2)c(C)c1[N+](=O)[O-],.,.,.,2,.
